# Data published in PubChem BioAssay AID1851 (National Center for Advancing Translational Sciences (NCATS), 2009).
# Values joined by “and” are separate entries in the source; they are usually repeats but may differ in a detail not shown here. Equal values may be shown once. Among all 16,000 compounds or so, about 2,600 (16%) were called active. Not shown: some 20% with an inconclusive outcome. The list is a sample of the results. Values without a mark were called inactive. Calls come from the whole dose curve; as a rule, active = well fitted curve in the direction sought with a large enough effect; inconclusive = small, poorly fitted or top-dose-only effect, or effect the other way; inactive = no such curve, though single readings can be large or run the other way.
# Target: Cytochrome P450 2D6 (Homo sapiens) (UniProt P10635)
# Sequence (P10635 whole entry, looked up): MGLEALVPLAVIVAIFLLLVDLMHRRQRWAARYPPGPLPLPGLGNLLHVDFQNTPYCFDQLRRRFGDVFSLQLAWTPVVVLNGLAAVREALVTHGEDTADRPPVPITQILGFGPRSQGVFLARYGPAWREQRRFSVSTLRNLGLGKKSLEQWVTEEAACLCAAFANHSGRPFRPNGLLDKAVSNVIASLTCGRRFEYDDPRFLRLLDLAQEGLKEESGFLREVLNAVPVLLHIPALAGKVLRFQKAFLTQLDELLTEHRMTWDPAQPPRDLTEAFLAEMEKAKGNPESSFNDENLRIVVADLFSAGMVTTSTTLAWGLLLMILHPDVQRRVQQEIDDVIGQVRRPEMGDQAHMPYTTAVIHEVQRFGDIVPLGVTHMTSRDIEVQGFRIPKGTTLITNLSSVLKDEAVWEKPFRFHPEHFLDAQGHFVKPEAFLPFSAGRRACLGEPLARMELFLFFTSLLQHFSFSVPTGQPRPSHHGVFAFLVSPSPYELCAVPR
# Experiment: Cytochrome panel assay with activity outcomes
# Conditions: recombinant CYP, pro-luciferin dealkylation, luminescence, p450-cyp2d6; series mostly up to 57.1 µM; activity, negative = inhibition: at the top concentration
# % is set by controls: 0 for no effect and ±100 for the full control effect.
SMILES,"activity, negative = inhibition",AC50
CN(C)c1ccc(-c2ccc3ncnc(NC4CC4)c3c2)cc1,-18.2%,–
CCNc1ncc2nc(CCc3ccccc3)c(=O)n(C3CC3)c2n1,–,398 nM (active)
COc1ccc(C2=NOC(C(=O)NCCN3CCOCC3)C2)cc1 (centres undefined),2.38%,–
Cc1noc(C)c1C(=O)N1CCC2(CCN(Cc3ccncc3)CC2)CC1,-9.53%,–
CN1CCCC1CCNC1C2CC3CC(C2)CC1C3 (centres undefined),-4.6%,–
COCCn1c(=O)c(-c2cccs2)nc2cnc(N(C)C)nc21,15.9%,–
CN(C)CCn1c(C(=O)O)cc2ccccc21,8.96%,–
OC[C@@H]1O[C@@H](O)[C@H](N=Cc2ccc3c(c2)OCO3)[C@@H](O)[C@@H]1O,0.161% [at 11.4 µM],–
O=C(Oc1ccc(C(=S)N2CCOCC2)cc1Br)c1cc(Cl)ccc1Cl,-5.56%,–
CCN(CC)[C@@H](C)CN1c2ccccc2Sc2ccccc21,–,158 nM (active)
CON(C)C(=O)c1nnc2c3ccccc3n(S(=O)(=O)c3ccc(C)cc3)c2n1,-3.04% [at 11.4 µM] and -5.32% [at 11.4 µM],–
COc1cccc(/C=N/n2nnc3c(cnn3-c3ccccc3)c2=O)c1,11%,–
C=CCNC(=O)c1cccn1-c1ccsc1C(=O)OC,15.1%,–
Cc1ccc(C)c(-c2cc(C(=O)Nc3sc(C)c(C)c3C(N)=O)c3ccccc3n2)c1,2.56%,–
Cc1ccc(CN2CC34C=CC(O3)C(C(=O)NCc3ccc5c(c3)OCO5)C4C2=O)cc1 (centres undefined),–,14100 nM (active)
C[C@H](Nc1ncnc2sc3c(c12)CCC3)C(=O)O,0.707%,–
COc1cc(C(=O)N2CCC(NC(=O)C(Cc3ccc(C(C)C)cc3)NC(C)=O)CC2)cc(OC)c1OC (centres undefined),-11.8%,–
NC(=S)Nc1cccc2cccnc12,-8.92%,–
Cc1cc2[nH]c(=O)c3ccccc3n2n1,-11.2%,–
Nc1ncnc2c1nc(-c1ccccc1)n2[C@H]1O[C@@H](CO)[C@@H](O)[C@H]1O,11.6% [at 11.4 µM],–
CC(=O)[C@@]1(O)Cc2c(O)c3c(c(O)c2[C@H](O[C@H]2C[C@H](N)[C@H](O)[C@H](C)O2)C1)C(=O)c1ccccc1C3=O,0.0095%,–
O=C(O)/C=C\C(=O)Nc1ccc2c(c1)-c1ccccc1C2,8.73% [at 11.4 µM],–

SMILES,"activity, negative = inhibition",AC50
Cc1oc(-c2ccccc2F)nc1CSCC(=O)NCc1ccc2c(c1)OCO2,–,2240 nM (active)
CC(C)CN1CCC2(CC1)CCN(C(=O)c1ccncc1)CC2,–,3980 nM (active)
CO[C@H]1COC(=O)C/C=C\[C@H](C)COC(=O)[C@@H](OCc2ccccc2)/C=C\[C@@H]1C,-13.9% [at 11.4 µM],–
CCOC(=O)N1CCN(C(=O)C(C)SCc2ccccc2)CC1 (centres undefined),-25.5%,–
CCNc1ncc2nc(CCc3ccccc3)c(=O)n(C)c2n1,–,1580 nM (active)
O=C(O)[C@@H]1[C@@H](C(=O)NCc2ccncc2)[C@@H]2C=C[C@@H]1O2,-9.91% [at 11.4 µM],–
O=C(O)/C=C/C(=O)Nc1ccc(F)cc1F,22.9%,–
Cc1c2cnccc2c(C)c2c1c1ccccc1n2CCOC(=O)c1ccccc1,–,3160 nM (active)
COC(=O)c1ccc(NC(=O)c2ccccc2)o1,12.2%,–
O=S(=O)(NCc1cccnc1)c1ccc(Cl)nc1,-10.6%,–
CN(Cc1ccco1)c1ccnc(-c2ccoc2)n1,-15.5%,–
O=C(c1ccco1)N1CCN(C(=O)c2nn3cccnc3c2Cl)CC1,0.557%,–
NC1=C(O)C(=O)[C@H](c2c[nH]c3ccc(OCc4ccccc4)cc23)O1,-2.34% [at 11.4 µM],–
O=C(Nn1cc(C(=O)N2CCN(c3ccccc3F)CC2)c2ccccc2c1=O)c1cnccn1,-6.56%,–
CCN1CCCC1CNC(=O)CSCc1nc(-c2ccccc2C)oc1C (centres undefined),–,8910 nM (active)
COc1ccc2c(CC(=O)NCC3CCC(C(=O)O)CC3)cc(=O)oc2c1 (centres undefined),–,6310 nM (active)
Cc1noc(C)c1C(=O)N1CCC[C@@]2(CCN(c3ccccc3)C2)C1,-15%,–
COc1ccc(Oc2ncc3ncc(=O)n(C[C@H]4CCCO4)c3n2)cc1,4.88%,–
O=S(=O)(c1ccccc1)N1CCC[C@@]2(CCN(c3cccc(-c4ccccc4)c3)C2)C1,-1.58%,–
Cc1ccccc1OCC(=O)NC(=S)Nc1ccc(N2CCOCC2)c(Cl)c1,-1.79%,–
CC(C)CN1CCC2(CC1)CCN(C(=O)c1cnccn1)CC2,–,10000 nM (active)
c1ccc(CSc2nnc([C@@H]3CCCN3)o2)cc1,-29.5%,–

SMILES,"activity, negative = inhibition",AC50
CCOc1ccc(Cl)cc1CNCCNCC(C)O (centres undefined),–,3160 nM (active)
Cn1c(SCC(=O)c2ccc3c(c2)Cc2ccccc2-3)nnc1-c1ccccc1,–,inactive
CCOc1c2ccc(C(=O)NC3CCCc4ccccc43)cc2nn1C (centres undefined),–,7940 nM (active)
Clc1ccc(-c2nnc(CCc3ccccc3)o2)c(Cl)c1,–,11200 nM (active)
Cc1cccc(N2CCN(c3ccc(NC(=O)/C=C(/C(=O)O)c4ccccc4)cc3)CC2)c1,4.26%,–
C/C(CC(=O)NCc1ccco1)=N\NC(=O)Cc1cccc2ccccc12,-5.5%,–
COc1ccccc1NC(=O)c1cnc2n(c1=O)CCS2,-6.14%,–
Nc1nc(-c2ccccc2)cc(-c2ccccc2O)n1,1.69%,–
Cc1cccc(N(CC(=O)N2CCOCC2)S(C)(=O)=O)c1,6.15%,–
COc1ccc(CN2CN(c3ccc(Cl)cc3)C(=O)N(n3cnnc3)C2)cc1,-23.4%,–
CN(C)c1ncc2nc(-c3cc(F)cc(F)c3)c(=O)n(CCc3ccccc3)c2n1,-8.92%,–
CCNc1ncc2nc(CCc3ccccc3)c(=O)n(-c3ccc(OC)cc3)c2n1,–,251 nM (active)
Oc1c(CN2CCCCC2)cc(Br)c2cccnc12,–,7940 nM (active)
O=C(Nc1ccc(Br)cc1)C1CCC(=O)N1Cc1ccccc1Cl (centres undefined),-23.9%,–
CCSc1nc2c(c(=O)[nH]1)C(c1ccccn1)C1=C(CC(C)(C)CC1=O)N2 (centres undefined),17%,–
O=C(c1cc(Br)ccc1O)c1cc(Br)ccc1O,-11.4% [at 11.4 µM],–
Cc1ccc2[nH]c3c(N4CCc5ccccc5C4)ncnc3c2c1,–,708 nM (active)
Cc1cnc(CNc2ccnc(-c3c(C)noc3C)n2)cn1,-9.71%,–
O=C(N/N=C/C1CCCCC1)c1ccccn1,-25.7%,–
N#Cc1cccc(-c2nc(Nc3ccccc3)c3ccccc3n2)c1,9.28%,–
